Pf growth 96h: P. falciparum growth inhibition at 96 hour, primary screen for plastid delayed-death inhibitors; hit rate 6.9% among 320,000; P. falciparum luciferase reporter growth, 96 h; Potency, µM (titrated, usually from 28.7 µM), hits mostly inhibitors
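Plates of compound plus infected erythrocytes (2% hematocrit, 0.05% parasitemia final) incubate 96 hours, 37 C, 5% CO2. Detection reagent added; reduced luminescence from the parasites' luciferase reporter flags inhibition.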
Shiga inhibitor: Shiga toxin inhibition. Vero cells, Shiga toxin protein synthesis inhibition reporter. inhibition, % at 38.7 µM. hit rate 9.2% among 290,000. AID 2315; in the data active means inhibition mostly above about 28%, no sharp cut-off; inactive means mostly below about 43%
CHX counter: affects cycloheximide protein synthesis inhibition readout, counter-screen | cell reporter, cycloheximide protein synthesis inhibition counterscreen | max response, % | hit rate 12% among 300,000 | AID 2314; in the data active means max response mostly above about 13%, no sharp cut-off; inactive means mostly below about 14%; further: read at 38.3 µM for the half of the compounds with a filed dose
LmPK inhibitor: blocks Leishmania mexicana pyruvate kinase activity; purified LmPK, Kinase-Glo ATP luminescence, 1 h; Potency, µM (top dose mostly 57.5 µM), usual class: inhibitors; hit rate 0.37% among 290,000
Target sequence (Q27686 whole entry, looked up): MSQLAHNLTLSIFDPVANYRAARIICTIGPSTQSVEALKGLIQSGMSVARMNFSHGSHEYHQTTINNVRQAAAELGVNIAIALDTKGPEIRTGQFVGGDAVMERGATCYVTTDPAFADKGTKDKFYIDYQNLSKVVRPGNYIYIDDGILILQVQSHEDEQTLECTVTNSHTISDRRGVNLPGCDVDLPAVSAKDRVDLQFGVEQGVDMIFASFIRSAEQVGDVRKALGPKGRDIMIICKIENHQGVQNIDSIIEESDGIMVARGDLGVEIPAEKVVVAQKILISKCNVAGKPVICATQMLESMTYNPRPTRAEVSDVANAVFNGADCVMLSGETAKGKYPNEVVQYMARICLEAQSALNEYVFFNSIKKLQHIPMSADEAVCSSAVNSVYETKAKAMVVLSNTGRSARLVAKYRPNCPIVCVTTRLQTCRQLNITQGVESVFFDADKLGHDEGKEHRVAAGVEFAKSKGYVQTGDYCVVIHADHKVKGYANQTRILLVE
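Purified LmPK (0.1 nM) converted ADP (0.1 mM) to ATP with PEP (0.5 mM) in imidazole buffer pH 7.2 with KCl and MgCl2, 1 h at room temperature. ATP was read by Kinase-Glo luminescence; data normalized to uninhibited and no-enzyme controls.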
Pf growth 48h: P. falciparum growth inhibition at 48 hours (one generation); Potency, µM (series often up to 28.7 µM), most hits filed as inhibitors; AID 504832; hit rate 5.9% among 310,000; P. falciparum luciferase growth in erythrocytes, 48 h
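Compounds are pin-transferred into medium, infected erythrocytes (2% hematocrit, 0.1% parasitemia final) are added, and plates sit one parasite generation at 37 C in 5% CO2. Detection reagent is then added and luminescence measured.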
Of the large screens only hits and unclear results are named; the others gave an inactive call. Most compounds without a hit are left out; they make up all but 22% or so of the library. Unless noted, the call rests on the fitted dose curve; in most records, active means well fitted inhibition curve with a large enough effect; inconclusive means small, poorly fitted or top-dose-only effect, or another doubt; inactive means no such curve, though single readings can be large or run the other way.

O=C(COC(=O)c1c2c(nc3ccccc13)CCN(Cc1ccccc1)C2)Nc1c(F)cccc1F	Pf growth 96h 10µM
CC(C)CCN1CCN(CCCn2cccn2)CC1CCO (centres undefined)	none
COc1cccc(NC(=O)N(Cc2cc3cc(C)cc(C)c3[nH]c2=O)CC2COCCO2)c1 (centres undefined)	Pf growth 48h 9.28µM
COc1cc(CN(C)C(C)C(=O)Nc2ccc([N+](=O)[O-])cc2Cl)ccc1OC(F)F (centres undefined)	Pf growth 96h inconclusive, Pf growth 48h 13.1µM
COCCn1c(SCC(=O)Nc2ccc3c(c2)OCCO3)nc2c(c1=O)SC(C)C2 (centres undefined)	Pf growth 96h inconclusive, Shiga inhibitor 30, CHX counter 23
COc1ccc(-c2cc(O)cc(O)c2)cc1	Shiga inhibitor 50.1, CHX counter 33.4 (no result: Pf growth 96h)
Cc1ccc(F)c(NC(=S)Nc2cccc3ccccc23)c1	Shiga inhibitor 58.0, CHX counter 36.0, Pf growth 48h inconclusive
OCCC1CN(Cc2cccn2-c2cccnc2)CCN1C1CCCC1 (centres undefined)	none
COc1ccc(NC(=S)N/N=C/c2ccc(F)c(F)c2)cc1	Shiga inhibitor 41, CHX counter 20
S=C(NN=C1C2CC3CC(C2)CC1C3)Nc1ccccc1	Pf growth 96h 10µM, Shiga inhibitor 146, CHX counter 53 (no result: Pf growth 48h)
O=c1[nH]c(O)c(N=Nc2ccc(SC(F)F)cc2)c(=O)[nH]1	CHX counter 20
CCCCn1c(N)c(N(CCOC)C(=O)c2cccc(-n3cnnn3)c2)c(=O)[nH]c1=O	none (no result: Shiga inhibitor, CHX counter, LmPK inhibitor)
O=C1NC(=Nc2cccc(O)c2)S/C1=C\c1cccc([N+](=O)[O-])c1	Pf growth 96h inconclusive
CCCN1C=CC(=C2C(=O)c3ccccc3C2=O)C=C1	LmPK inhibitor 14µM
COc1cccc(C(=O)Nc2cc3c(cc2C(C)=O)OCCO3)c1	Pf growth 96h 10µM
CC(C)CNc1nnnc2c1sc1nc(N3CCOCC3)c3c(c12)CCCC3	Pf growth 96h 1.3µM, Pf growth 48h 1.7µM
CCOc1cc(N2CCOCC2)c(OCC)cc1NC(=O)c1ccc(=O)n(Cc2ccccc2)n1	Pf growth 96h inconclusive
Cc1ccc(S(=O)(=O)N2CCN(C(=O)C3CSC4(C)CCC(=O)N34)CC2)cc1C (centres undefined)	none (no result: Shiga inhibitor, CHX counter, LmPK inhibitor)
Cc1ccc(S(=O)(=O)N2CCCCC2)cc1NC(=O)c1ccc(Br)o1	Pf growth 96h inconclusive, Pf growth 48h 7.4µM (no result: Shiga inhibitor, CHX counter, LmPK inhibitor)
O=S(=O)(/C=C/c1cccc(Br)c1)N1CCOCC1	none
Cc1ccccc1NC(=O)NC1(C(=O)N2CCC(C(N)=O)CC2)CCCCC1	none
O=C(O)c1cccc(-n2nc(-c3ccc(Cl)c([N+](=O)[O-])c3)c3ccccc3c2=O)c1	Pf growth 96h inconclusive, Pf growth 48h inconclusive
CC(C)c1ccc(NC(=O)NCc2ccccn2)cc1	Shiga inhibitor 68, CHX counter 33
COc1ccc(CCC(=O)NCCNC(=O)CCc2ccc(OC)cc2)cc1	none (no result: Shiga inhibitor)
O=C(CSc1nc2ccccc2o1)N/N=C/c1ccccc1	Shiga inhibitor 61.0, CHX counter 24.8
Cc1cc(C(=O)CN2C(=O)C(=O)N(CC(C)C)C2=O)c(C)n1C1CC1	none (no result: Shiga inhibitor, CHX counter, LmPK inhibitor)
COC(=O)C1=C(C)NC2=C(C(=O)CCC2)C1c1cccc(C)n1 (centres undefined)	none
Cn1nccc1C(=O)Nc1cccc(S(=O)(=O)N2CCOCC2)c1	none
Cc1cc(C)nc(SCCS(=O)(=O)Cc2ccc(Cl)cc2)n1	Pf growth 96h 10µM
COCC(C)n1c(SCC(=O)N2CCc3ccccc3C2)nc2ccccc2c1=O (centres undefined)	Pf growth 96h 7.4µM, Pf growth 48h inconclusive
CC1(C)S[C@@H]2[C@H](NC(=O)Cc3ccccc3)C(=O)N2[C@@H]1C(=O)O	none (no result: Shiga inhibitor, CHX counter, LmPK inhibitor)
CC1=C(C(=O)Nc2ccccn2)C(c2ccc(Br)cc2)NC(=S)N1 (centres undefined)	Shiga inhibitor 50, CHX counter 37
Cc1onc(-c2ccccc2)c1C(=O)Nc1nnc(CC(C)(C)C)s1	none
c1ccc(NC2=NCCCS2)cc1	none
COc1ccc(C(=O)N/N=C(\C)c2cccc(NC(=O)c3ccc(F)cc3)c2)c(OC)c1	CHX counter 26
CC1(C)CCC[C@@](C)([C@H]2CC[C@]3(C)[C@@H]2[C@H](O)CC2[C@@]4(C)CC[C@H](O)C(C)(C)[C@@H]4[C@@H](O)C[C@]23C)O1 (some centres undefined)	none (no result: Pf growth 96h, LmPK inhibitor, Pf growth 48h)
Cc1ccc(C(=O)NC(C)C2CC3CCC2C3)c(C)c1 (centres undefined)	Shiga inhibitor 90.0
CCc1ccccc1NC(=O)c1ccc(CN2CCC(Cc3ccccc3)CC2)cc1	Pf growth 48h 1µM
NS(=O)(=O)c1ccc(CCNS(=O)(=O)c2cccc(C(=O)O)c2)cc1	none
C=C1C(=O)O[C@H]2[C@H]1[C@H](OC(=O)CC(=O)O[C@@H]1C[C@@H](C)[C@@H]3C=CC(=O)[C@@]3(C)[C@H]3OC(=O)C(=C)[C@H]13)C[C@@H](C)[C@H]1C=CC(=O)[C@]12C	Pf growth 96h inconclusive, Pf growth 48h inconclusive
O=S(=O)(Nc1ccc(-c2ccc3nncn3n2)cc1)c1cccc(F)c1	none (no result: Shiga inhibitor, CHX counter, LmPK inhibitor)
O=C(O)c1cc(-c2ccccn2)n[nH]1	Pf growth 96h inconclusive
COc1ccc(NC(=O)c2sc(-c3ccccc3)nc2C)c(OC)c1	none
Cc1nn(CC(=O)NC(=O)c2ccccc2)c(C)c1[N+](=O)[O-]	none (no result: Shiga inhibitor, CHX counter, LmPK inhibitor)
CCS(=O)(=O)Nc1cccc(-c2nc3cccnc3s2)c1	Shiga inhibitor 130.9, CHX counter 33.4
COc1ccccc1NC(=O)Cn1c(C)nc2c(sc(=S)n2Cc2ccco2)c1=O	Pf growth 96h inconclusive
Cc1c(C(=O)N/N=C/C(C)C)[nH]c2c([N+](=O)[O-])cccc12	Pf growth 96h inconclusive, Pf growth 48h inconclusive
COc1ccc2c(Cl)c(C(=O)N/N=C/c3ccncc3)sc2c1	none
CCn1c(SCC(=O)N2CCCc3ccccc32)nnc1-c1ccco1	Pf growth 48h inconclusive
O=C(O)COc1ccc(-c2nccc(-c3ccccn3)n2)cc1	Pf growth 96h inconclusive
CCCSc1ccc(C(=O)Nc2ccc(F)cc2F)cn1	CHX counter 30
Cc1ccc(-c2nc3cc(N)ccc3o2)cc1Br	Pf growth 96h 4.65µM, CHX counter 38.5 (no result: Shiga inhibitor)
CSc1ccccc1NC(=O)Nc1ccccc1Cl	CHX counter 24
CCCCn1nnc(NC(=O)c2ccc([N+](=O)[O-])cc2Cl)n1	Pf growth 96h inconclusive
Cc1sc2c(c1C)C(=O)NC(c1ccccc1F)N2 (centres undefined)	Shiga inhibitor 99.8, CHX counter 30.7
Cc1ccc(-c2c(NC(=O)c3ccco3)oc3ccccc3c2=O)cc1	none
CCc1nnc(NS(=O)(=O)c2ccc(NC(=O)c3ccc(C#N)cc3)cc2)s1	Pf growth 96h 10µM, Pf growth 48h inconclusive
Cc1cccc(-c2nnn(CC/C(N)=N/O)n2)c1	Shiga inhibitor active, CHX counter 23
CN(C)S(=O)(=O)Oc1ccsc1C(=O)Nc1ccc(Cl)cc1	Pf growth 96h inconclusive
O=C(Nc1nc2ccc(C(=O)N3CCCCC3)cc2s1)C1CCCCC1	Pf growth 96h inconclusive
Cn1c(=O)[nH]c(Nc2ccccc2)c([N+](=O)[O-])c1=O	Pf growth 96h inconclusive

Source: PubChem
